This is a sample that favours compounds with a hit; in the whole collection about 18% have one here.
PLK1 PBD inh: qHTS for Inhibitors of PLK1-PDB (polo-like kinase 1 - polo-box domain): Primary Screen; Potency, µM, for the others: max response, negative = inhibition, actives largely listed as inhibitors; Plk1 PBD binding of FITC phosphopeptide, fluorescence polarization; 2.8% of 360,000 active; also: series mostly up to about 57 µM; nearly all actives have a fitted effect of over 65% in size
DT40 TDP1 CPT: qHTS for Inhibitors of human tyrosyl-DNA phosphodiesterase 1 (TDP1): qHTS in cells in presence of CPT; chicken DT40 Tdp1-/-;hTDP1 cells + 20 nM CPT, ATP luminescence, 48 h; Potency, µM (top dose mostly 46.2 µM), without a hit: at the highest dose activity change, negative = growth inhibition, most hits filed as inhibitors; 12% of 420,000 active; also: nearly all actives have a fitted effect of over 55% in size
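Chicken DT40 Tdp1-/- cells complemented with human TDP1, 400 cells/well, exposed to compounds plus 20 nM camptothecin for at least 48 h at 37 C; viability read as ATP content by CellTiter-Glo luminescence.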
TDP1 inh: qHTS Assay for Inhibitors of Tyrosyl-DNA Phosphodiesterase (TDP1); Tyrosyl-DNA phosphodiesterase 1 (Homo sapiens), Q9NUW8; recombinant TDP1, AlphaScreen DNA substrate cleavage; Potency, µM (top dose mostly 130 µM), inactives show at the top dose activity change, negative = inhibition, actives largely listed as inhibitors; 0.28% of 350,000 active; also: nearly all actives have a fitted effect of over 40% in size
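Here, a 5' biotin and 3' phosphotyrosine-FITC DNA oligonucleotide reports Tdp1 activity: intact substrate bridges AlphaScreen beads, while cleavage leaves a 3' phosphate and drops signal. All incubations at room temperature.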
TDP1 cell noCPT: qHTS for Inhibitors of human tyrosyl-DNA phosphodiesterase 1 (TDP1): qHTS in cells in absence of CPT | DT40 Tdp1-/- hTDP1 cells, no CPT, ATP luminescence, 48 h | 15% of 420,000 active | AID 686978, 2013 | Potency, µM (series often up to 46.2 µM), without a hit: at the top dose activity change, negative = growth inhibition, hits mostly inhibitors; also: nearly all actives have a fitted effect of over 55% in size
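Chicken DT40 Tdp1-/- cells stably complemented with human TDP1 were seeded at 400 cells/well with DMSO in place of 20 nM camptothecin. After compound pinning, cells grew at least 48 hr at 37 °C; viability read by CellTiter-Glo luminescence.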
GCN5L2 inh: qHTS Assay for Inhibitors of GCN5L2. Potency, µM (series often up to 58.9 µM), without a hit: at the top dose activity change, negative = inhibition, actives largely listed as inhibitors. 0.21% of 390,000 active. Histone acetyltransferase KAT2A (Homo sapiens), Q92830. AID 504327, 2011. GCN5L2 HAT assay, ThioGlo1 CoA-SH fluorescence
Target sequence (Q92830 whole entry, looked up): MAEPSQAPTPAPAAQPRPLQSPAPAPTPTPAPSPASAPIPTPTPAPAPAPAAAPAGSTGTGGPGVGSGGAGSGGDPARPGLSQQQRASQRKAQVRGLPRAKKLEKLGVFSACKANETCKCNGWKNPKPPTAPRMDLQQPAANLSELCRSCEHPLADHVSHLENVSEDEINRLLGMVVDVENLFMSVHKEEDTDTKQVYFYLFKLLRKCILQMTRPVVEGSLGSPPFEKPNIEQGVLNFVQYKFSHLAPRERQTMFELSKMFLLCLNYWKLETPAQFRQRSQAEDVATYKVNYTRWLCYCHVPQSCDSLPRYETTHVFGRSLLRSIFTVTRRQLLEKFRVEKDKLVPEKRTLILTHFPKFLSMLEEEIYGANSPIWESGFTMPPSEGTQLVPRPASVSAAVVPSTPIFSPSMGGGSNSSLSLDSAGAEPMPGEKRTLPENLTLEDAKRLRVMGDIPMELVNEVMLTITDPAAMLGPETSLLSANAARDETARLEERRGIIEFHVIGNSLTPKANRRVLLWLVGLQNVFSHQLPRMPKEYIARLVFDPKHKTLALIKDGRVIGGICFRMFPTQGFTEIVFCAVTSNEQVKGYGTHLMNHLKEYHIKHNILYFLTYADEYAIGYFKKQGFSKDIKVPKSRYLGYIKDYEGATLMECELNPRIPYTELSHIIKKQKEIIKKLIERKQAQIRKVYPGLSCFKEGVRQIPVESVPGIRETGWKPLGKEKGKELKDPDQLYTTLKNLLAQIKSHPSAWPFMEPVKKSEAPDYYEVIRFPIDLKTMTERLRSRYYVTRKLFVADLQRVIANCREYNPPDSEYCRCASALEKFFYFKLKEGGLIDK
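Enzyme at 20nM final was mixed with library compounds for 15 min at room temperature. Peptide H3(1-25) at 75uM, acetyl-CoA at 70uM and ThioGlo1 at 50uM were then added. Plates were read immediately and after 20 min (Ex340nm/Em540nm).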
VDR inhibitor: Inhibitors of the vitamin D receptor (VDR): qHTS. VDR-SRC2-3 peptide fluorescence polarization, 2 h. AID 504847, 2011. Potency, µM, for inactives: max response, negative = inhibition, hits mostly inhibitors. 0.93% of 400,000 active. Vitamin D3 receptor (Homo sapiens), P11473
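After 23 nl compound addition and a short centrifugation, plates sat for 2 hours at ambient temperature; polarization of fluorescence then indicated loss of VDR binding to peptide SRC2-3.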
The depositor's hits bear a star; ? = inconclusive; · = no result given; [ ] = another dose, or the depositor's remark. Calls follow the shape of the dose curve; as a rule, active = well fitted curve in the direction sought with a large enough effect; inconclusive = small, poorly fitted or top-dose-only effect, or another doubt; inactive = no such curve, though single readings can be large; an effect the other way counts as inactive or inconclusive. % is scaled to controls: 0 for no effect and ±100 for the full control effect; potency is read from the fitted curve at half-maximal effect.

SMILES | PLK1 PBD inh | DT40 TDP1 CPT | TDP1 inh | TDP1 cell noCPT | GCN5L2 inh | VDR inhibitor
COCCCNC(=O)CC1C[C@H](C(=O)N2CCCCC2)[C@@]2(C)c3[nH]c4ccc(OC)cc4c3CCN2C1=O (stereo partly specified) | -1% | 1% | 2%[56.1 µM] | -5% | -6% | 8%
CS(=O)(=O)Nc1cccc(-c2cc(NC=O)c3ncc(-c4ccc(F)c(Cl)c4)n3c2)c1 | -10% | 9.2µM* | · | 15µM* | · | ·
Cc1ccc(C(=O)Nc2ccc3oc(-c4cc(Br)ccc4Cl)nc3c2)cc1 | · | 23µM* | 5%[2.28 µM] | ? | -8% | -12%
Cc1ccc(C(=O)OCC(=O)N2C(C)CCCC2C)cc1S(=O)(=O)N1CCCCC1 (stereo unspecified) | -10% | ? | · | ? | -1% | -16%
O=[N+]([O-])c1ccc(S(=O)(=O)CC(CN2CCOCC2)N2CCOCC2)cc1 (stereo unspecified) | -12% | ? | 5% | ? | -7% | -2%
O=C1c2ccccc2C(=O)N1c1cccc(Cl)c1 | · | · | 0% | · | · | ·
CCCN1C(=O)c2ccccc2NC1c1ccc(OC)c(COc2cccc(OC)c2)c1 (stereo unspecified) | · | ? | 0% | 16µM* | · | -11%
CCn1c(SCc2c(F)cccc2Cl)nnc1-c1ccco1 | -8% | ? | 7% | 18µM* | 4% | -14%
C#C[C@]1(O)CCC2C3CCC4=Cc5oncc5CC4(C)C3CCC21C (stereo partly specified) | 0% | ? | · | ? | · | -8%
Cc1nc(/C(N)=N/OC(=O)Cc2ccccc2)no1 | 0% | -14% | 1% | 1% | -6% | -5%
CCOC(=O)c1c(NC(=O)C2COc3ccccc3O2)sc2c1CCN(Cc1ccccc1)C2 (stereo unspecified) | 3% | 23µM* | 6% | -12% | 3% | -12%
N#CC(c1ccc(Cl)cc1)c1ncc(C(F)(F)F)cc1Cl (stereo unspecified) | -9% | -24% | -1% | -2% | -9% | -19%
CC(CCC(=O)Nc1nncs1)C(=O)O (stereo unspecified) | 0% | 11% | 0% | 16% | -24% | -18%
Cc1ccc(Cn2cc(CN3CC(N(C)C)CS3(=O)=O)nn2)cc1 (stereo unspecified) | 2% | 15% | · | -4% | · | ·
COc1cccc(C(=O)N2c3nc(-c4ccco4)nn3C3(CCCCC3)[C@@H]3CCCC[C@@H]32)c1 | · | ? | 5% | 16µM* | -14% | -3%
COC(=O)c1ccc(-c2ccc(F)cc2)nc1C | -5% | -15% | 5% | -3% | -6% | -5%
Cc1cc(O)c(C=O)c2c1C(=O)Oc1c(CO)c(O)c3c(c1O2)C(O)OC3=O (stereo unspecified) | 7.5µM* | -1% | · | -8% | 16µM* | 18µM*
FC(F)(F)C(F)(F)c1nc2nc(Cl)c(Cl)nc2[nH]1 | 0% | ? | · | ? | · | ·
O=C1c2ccccc2[C@@H]2C[C@@H](O)[C@H](Nc3cccc4ccccc34)CCN12 | -20% | ? | 1%[56.1 µM] | 16µM* | -5% | 8%
Clc1cccc(-n2ncc3c(N4CCCCCC4)ncnc32)c1 | · | -22% | -10% | -14% | -8% | 6%
NC(c1csc(Nc2nccc(C(F)(F)F)n2)n1)C1CCCCC1 (stereo unspecified) | -5% | ? | · | 12µM* | · | ·
O=C(NNC1=Nc2ccccc2SC1)c1ccc(Cl)cc1 | 2% | 6.5µM* | · | 12µM* | -6% | 3%
COc1ccc(C(=O)CN2Cc3ccccc3C2=N)cc1 | 6% | 16µM* | · | 18µM* | -3% | 2%
C=CCn1c(CSCc2ccccc2)nnc1SCC(=O)N1CCN(c2ccccc2)CC1 | -6% | ? | -5% | 15µM* | -1% | 0%
